# Experimental data: PubChem BioAssay (Tox21)
# Records with an inconclusive call do not appear. Where a call stands in place of a potency, no number is given. The source holds several records for some structures; these can differ, active in one and inactive in another. Calls of active or inactive are those of the source. Unless noted, calls follow the shape of the dose curve; as a rule, active = well fitted curve in the direction sought with a large enough effect in the repeat runs; inconclusive = weak or mixed curves; inactive = no such curve, though single readings can be large; an effect the other way counts as inactive or inconclusive.
# Columns and labels:
# [1] = qHTS assay to identify small molecule agonists of the estrogen receptor beta (ER-beta) signaling pathway - cell viability counter screen (AID 1259380); also: nearly all actives have a fitted effect of over 30% in size; also: potency is read from the fitted curve at half-maximal effect
# Method in brief: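 ER-beta-UAS-bla HEK293T cells in medium with 2% charcoal-stripped FBS were preincubated 6 hr at 37C, dosed with compound in DMSO for 16 hr, then after the bla read, CellTiter-Glo was added for 30 min at room temperature; luminescence recorded.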
# [2] = qHTS assay to identify small molecule antagonists of the estrogen receptor beta (ER-beta) signaling pathway - cell viability counter screen (AID 1259382);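 also: HEK293T cells carrying ER-beta-UAS-bla reporter stimulated with estradiol; series mostly up to about 92 µM; nearly all actives have a fitted effect of over 55% in size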
# Method in brief: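 ER-beta-UAS-bla HEK293T cells (2,000/well, 2% charcoal-stripped FBS) were pre-incubated 6 hr at 37C, then given compound plus 1nM final 17-beta-estradiol for 16 hr. Viability was read in the same wells by CellTiter-Glo luminescence after 30 min at room temperature.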
# [3] = qHTS assay to identify small molecule agonists of the estrogen receptor alpha (ER-alpha) signaling pathway in the presence of an antagonist - cell viability counter screen (AID 1259386);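 also: series mostly up to about 92 µM; cells exposed to compounds for 22 h at 37 °C before the viability read; nearly all actives have a fitted effect of over 30% in size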
# Method in brief: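 VM7Luc4E2 cells (endogenous full-length ER-alpha, 4×ERE-luciferase) were held 5 days in phenol red-free medium with 10% charcoal-stripped FBS, plated, then given 10.0nM ICI-182,780 and compounds at 15 concentrations for 22hr at 37C; viability read by CellTiter-Fluor fluorescence.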
# [4] = target: Progesterone receptor (Homo sapiens) (UniProt P06401); test: qHTS assay to identify small molecule agonists of the progesterone receptor (PR) signaling pathway (AID 1346784; calls by dose curve; also: nearly all actives have a fitted effect of over 30% in size; also: potency is read from the fitted curve at half-maximal effect)
# Progesterone receptor (Homo sapiens), sequence (P06401 whole entry, looked up): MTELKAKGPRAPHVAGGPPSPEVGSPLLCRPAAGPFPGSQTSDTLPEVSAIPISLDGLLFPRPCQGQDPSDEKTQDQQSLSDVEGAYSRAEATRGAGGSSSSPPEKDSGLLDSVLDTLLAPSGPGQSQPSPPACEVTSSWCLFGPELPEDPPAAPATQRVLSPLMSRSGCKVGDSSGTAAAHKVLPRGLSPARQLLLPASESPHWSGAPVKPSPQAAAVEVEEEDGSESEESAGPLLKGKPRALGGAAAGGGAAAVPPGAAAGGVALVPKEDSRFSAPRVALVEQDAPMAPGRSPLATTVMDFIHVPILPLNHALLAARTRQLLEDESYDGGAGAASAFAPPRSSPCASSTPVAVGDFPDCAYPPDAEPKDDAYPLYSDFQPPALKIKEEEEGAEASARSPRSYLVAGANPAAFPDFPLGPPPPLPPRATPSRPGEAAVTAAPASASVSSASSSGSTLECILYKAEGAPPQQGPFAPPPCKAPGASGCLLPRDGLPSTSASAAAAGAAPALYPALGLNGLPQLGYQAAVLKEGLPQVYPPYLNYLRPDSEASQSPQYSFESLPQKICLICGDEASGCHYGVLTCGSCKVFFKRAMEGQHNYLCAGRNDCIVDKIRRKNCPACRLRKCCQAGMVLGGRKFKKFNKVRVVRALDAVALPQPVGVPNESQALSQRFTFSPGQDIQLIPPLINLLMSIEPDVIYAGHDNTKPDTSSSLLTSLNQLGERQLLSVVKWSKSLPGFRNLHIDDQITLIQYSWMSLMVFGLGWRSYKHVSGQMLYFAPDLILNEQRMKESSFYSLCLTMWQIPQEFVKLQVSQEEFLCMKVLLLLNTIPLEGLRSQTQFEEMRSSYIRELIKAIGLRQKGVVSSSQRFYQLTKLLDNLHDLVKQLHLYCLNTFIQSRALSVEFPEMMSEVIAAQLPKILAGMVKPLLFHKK
# Method in brief: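 Fluorescence from LiveBLAzer B/G FRET substrate cleavage (2 hr, RT) reported PR activation in PR-UAS-bla HEK 293T cells treated 16 hr at 37C/5% CO2 with compounds; medium contained 2% charcoal-stripped FBS.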
# [5] = target: Progesterone receptor (Homo sapiens) (UniProt P06401); test: qHTS assay to identify small molecule antagonists of the progesterone receptor (PR) signaling pathway (AID 1346795; active = well fitted inhibition curve with a large enough effect in the signal ratio in the repeat runs, not every such curve was filed as active; the % refers to the signal ratio; also: potency is read from the fitted curve at half-maximal effect)
# Method in brief: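 Fluorescence intensity measured 2 hr after adding beta-lactamase FRET substrate to PR-UAS-bla HEK293T cells that had been co-treated 16 hr with compound and 1 nM R5020 (final concentration) in 2% charcoal-stripped FBS.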
# [6] = qHTS assay to identify small molecule antagonists of the progesterone receptor (PR) signaling pathway - cell viability counter screen (AID 1346798); also: series mostly up to about 92 µM; nearly all actives have a fitted effect of over 50% in size
# Method in brief: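 CellTiter-Glo luminescence; PR-UAS-bla HEK293T, 3,000 cells/well; compound + R5020, 16 hr, 37C/5% CO2; 30 min RT before read.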
# [7] = qHTS assay to identify small molecule agonists of the progesterone receptor (PR) signaling pathway - cell viability counter screen (AID 1346799; calls by dose curve; also: nearly all actives have a fitted effect of over 45% in size)
# Method in brief: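 In parallel with the beta-lactamase readout, cytotoxicity toward PR-UAS-bla HEK293T cells was measured by CellTiter-Glo luminescence following 16 hr compound incubation in 2% charcoal-stripped FBS medium.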
# [8] = qHTS assay to identify small molecule antagonists of the TGF-beta/Smad signaling pathway - cell viability counter screen (AID 1346824); also: nearly all actives have a fitted effect of over 50% in size
# Method in brief: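 SBE-bla HEK 293T cells, incubated overnight, then compound plus 0.25 ng/mL TGF-beta1 (stock added) for 5 hr at 37 C. Viability was read in the same wells by CellTiter-Glo luminescence after 30 min at room temperature.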
# [9] = qHTS assay to identify small molecule agonists of the TGF-beta/Smad signaling pathway - cell viability counter screen (AID 1346829); also: top concentration of the series differs between compounds; nearly all actives have a fitted effect of over 45% in size
# Method in brief: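 In parallel with the Smad reporter read, viability of HEK 293T cells stably carrying SBE-bla is quantified by ATP luminescence following 5 hr compound treatment.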
# [10] = qHTS assay to identify small molecule agonists of the TGF-beta/Smad signaling pathway (AID 1346859; active = well fitted activation curve with a large enough effect in the signal ratio in the repeat runs, not every such curve was filed as active; the % refers to the signal ratio; also: series mostly up to about 77 µM)
# Method in brief: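 After overnight seeding, SBE-bla HEK 293T cells are dosed with compounds in DMSO and kept 5 hr at 37 C, 5% CO2. LiveBLAzer-type FRET substrate is then applied for 2 hr at room temperature.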
# [11] = Human pregnane X receptor (PXR) small molecule agonists, qHTS cell viability counter screen (AID 1346977); also: nearly all actives have a fitted effect of over 50% in size
# Method in brief: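 Viability counter screen: CellTiter-Fluor signal in PXR-Luc HepG2 cells, 24hr compound exposure, 37C, 5% CO2.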
# [12] = Caspase-3/7 induction in HepG2 cells by small molecules, qHTS assay (AID 1346978); also: nearly all actives have a fitted effect of over 15% in size
# Method in brief: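 Wild-type HepG2 cells, 2,000/well, settled 5 hr at 37 C and 5% CO2, then compound-treated for 17 hr; caspase-3/7 activity read by luminescent Caspase-Glo 3/7 after 30 min at room temperature.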
# [13] = Caspase-3/7 induction in CHO-K1 cells by small molecules, qHTS cell viability counter screen (AID 1346979); also: nearly all actives have a fitted effect of over 35% in size; also: potency is read from the fitted curve at half-maximal effect
# Method in brief: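 Viability readout by fluorescence (CellTiter-Fluor) on wild-type CHO-K1 cells exposed for 16hr at 37C and 5% CO2 to compounds delivered in DMSO; reagent incubated 1hr before reading.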
# [14] = Caspase-3/7 induction in CHO-K1 cells by small molecules, qHTS assay (AID 1346980); also: nearly all actives have a fitted effect of over 15% in size
# Method in brief: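 Wild-type CHO-K1 cells exposed to compounds for 17hr at 37 C, 5% CO2. Caspase-3/7 activity then measured by Caspase-Glo 3/7 luminescence after 30min at room temperature.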
# [15] = qHTS assay to identify small molecule agonists or antagonists of the thyroid stimulating hormone receptor (TSHR) signaling pathway - wild type cell line counter screen (AID 1259384; calls by dose curve)
# Method in brief: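 Wild-type Hek293 cells, 800/well, 18 h at 37C, then compound with Ro20-1724 for 30 min RT. cAMP by HTRF (cAMP-d2/anti-cAMP cryptate), 1 h RT, fluorescence read. 15 concentrations, triplicates.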
# [16] = target: Thyrotropin-releasing hormone receptor (Homo sapiens) (UniProt P34981); test: qHTS assay to identify small molecule antagonists of the thyrotropin-releasing hormone receptor (TRHR) signaling pathway (AID 1346877; active = well fitted inhibition curve with a large enough effect in the repeat runs, not every such curve was filed as active; also: series mostly up to about 51 µM)
# Thyrotropin-releasing hormone receptor (Homo sapiens), sequence (P34981 whole entry, looked up): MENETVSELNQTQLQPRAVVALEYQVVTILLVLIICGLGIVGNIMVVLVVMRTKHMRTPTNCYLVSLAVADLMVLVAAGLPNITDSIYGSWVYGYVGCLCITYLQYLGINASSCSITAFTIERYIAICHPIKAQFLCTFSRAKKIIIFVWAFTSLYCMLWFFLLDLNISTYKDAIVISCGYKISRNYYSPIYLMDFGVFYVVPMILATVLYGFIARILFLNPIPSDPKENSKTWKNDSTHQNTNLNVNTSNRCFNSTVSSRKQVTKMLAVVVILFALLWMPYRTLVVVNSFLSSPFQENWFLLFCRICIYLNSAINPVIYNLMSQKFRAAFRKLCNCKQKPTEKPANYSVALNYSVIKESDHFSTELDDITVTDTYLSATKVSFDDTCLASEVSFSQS
# Method in brief: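 TRHR-expressing HEK293 cells were seeded, cultured 18 h at 37 °C, then loaded with calcium dye for 2 h. Compounds were pre-incubated 5 min at room temperature before 1 nM TRH (final) was added, and kinetic fluorescence was recorded for 3 min.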
# [17] = target: Thyrotropin-releasing hormone receptor (Homo sapiens) (UniProt P34981); test: qHTS assay to identify small molecule agonists of the thyrotropin-releasing hormone receptor (TRHR) signaling pathway (AID 1346891; calls by dose curve; also: series mostly up to about 58 µM)
# Method in brief: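 Compounds were tested as agonists at 15 concentrations, in triplicate, on TRHR-Hek293 cells; calcium-sensitive dye fluorescence was recorded for 3 min following addition.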
# [18] = target: Thyrotropin receptor (Homo sapiens) (UniProt P16473); test: qHTS assay to identify small molecule antagonists of the thyroid stimulating hormone receptor (TSHR) signaling pathway (AID 1259385; calls by dose curve; also: nearly all actives have a fitted effect of over 20% in size; also: potency is read from the fitted curve at half-maximal effect)
# Thyrotropin receptor (Homo sapiens), sequence (P16473 whole entry, looked up): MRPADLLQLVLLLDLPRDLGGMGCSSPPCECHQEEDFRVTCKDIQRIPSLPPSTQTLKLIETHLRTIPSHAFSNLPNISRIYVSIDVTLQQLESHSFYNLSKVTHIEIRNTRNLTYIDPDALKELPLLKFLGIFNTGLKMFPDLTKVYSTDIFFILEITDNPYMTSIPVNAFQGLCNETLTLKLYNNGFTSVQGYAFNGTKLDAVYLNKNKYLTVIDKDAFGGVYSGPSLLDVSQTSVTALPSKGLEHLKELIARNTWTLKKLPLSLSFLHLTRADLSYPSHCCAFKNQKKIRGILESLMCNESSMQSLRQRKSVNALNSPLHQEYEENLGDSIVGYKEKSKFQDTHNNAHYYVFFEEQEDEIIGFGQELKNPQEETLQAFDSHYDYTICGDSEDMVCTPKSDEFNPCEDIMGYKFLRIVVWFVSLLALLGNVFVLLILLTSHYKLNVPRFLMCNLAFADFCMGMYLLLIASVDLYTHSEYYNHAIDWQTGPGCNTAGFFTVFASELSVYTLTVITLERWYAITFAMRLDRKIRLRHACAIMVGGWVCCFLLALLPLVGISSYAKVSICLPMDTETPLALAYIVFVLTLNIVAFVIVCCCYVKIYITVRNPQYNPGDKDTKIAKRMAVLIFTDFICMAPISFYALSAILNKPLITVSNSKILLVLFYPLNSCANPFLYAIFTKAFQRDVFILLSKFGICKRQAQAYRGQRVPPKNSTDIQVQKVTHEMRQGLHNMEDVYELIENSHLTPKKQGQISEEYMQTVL
# Method in brief: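 TSHR-HEK293 cells (800/well) plated 18 h, then compounds with Ro20-1724 and TSH at 1.5 ng/mL final, 30 min at room temperature. cAMP quantified by HTRF (cAMP-d2/anti-cAMP-cryptate, 1 h); 15 concentrations in triplicate.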
Structure (SMILES),Potency [1],Potency [2],Potency [3],Potency [4],activation [4],Potency [5],Potency [6],Potency [7],Potency [8],Potency [9],outcome [10],Potency [11],Potency [12],Potency [13],outcome [14],outcome [15],Potency [16],outcome [17],Potency [18]
O=C(O)[C@H](O)[C@@H](O)[C@H](O)[C@H](O)CO,inactive,inactive,inactive,2.43 µM (active),-0.268% [at 3.27 µM] (inactive),inactive,inactive,inactive,inactive,inactive,inactive,inactive,inactive,inactive,inactive,,,,
CCCCOC(=O)COc1ccc(Cl)cc1Cl,inactive,inactive,inactive,inactive,,inactive,inactive,inactive,inactive,inactive,inactive,inactive,inactive,inactive,inactive,inactive,inactive,inactive,
O=c1[nH]c(=O)n([C@H]2CCCO2)cc1F,inactive,inactive,inactive,inactive,,inactive,inactive,inactive,inactive,inactive,inactive,inactive,inactive,inactive,inactive,,inactive,inactive,
CCCCC(CC)CO (stereo not drawn),inactive,inactive,inactive,inactive,,inactive,inactive,inactive,inactive,inactive,inactive,inactive,inactive,inactive,inactive,inactive,,,
N[C@@H](Cc1cc(I)c(Oc2cc(I)c(O)c(I)c2)c(I)c1)C(=O)O,inactive,inactive,inactive,inactive,,inactive,inactive,,inactive,inactive,inactive,inactive,inactive,inactive,inactive,inactive,,,
OCCOCCN1CCN(C2=Nc3ccccc3Sc3ccccc32)CC1,13.3 µM (active),inactive,inactive,inactive,,inactive,inactive,inactive,inactive,inactive,inactive,inactive,inactive,inactive,inactive,,inactive,inactive,inactive
Cc1cccnc1,inactive,inactive,inactive,inactive,,inactive,inactive,inactive,inactive,inactive,inactive,inactive,inactive,inactive,inactive,,inactive,inactive,inactive
CCCCCCCCCCCCc1ccccc1,inactive,inactive,inactive,inactive,,inactive,inactive,inactive,inactive,inactive,inactive,inactive,inactive,,inactive,,inactive,inactive,inactive
CCCCC(CC)COC(=O)C(C#N)=C(c1ccccc1)c1ccccc1 (stereo not drawn),inactive,inactive,inactive,inactive,,8.63 µM (active),inactive,,inactive,inactive,inactive,inactive,inactive,,inactive,,inactive,inactive,61.1 µM (active)
CCCC(C)=O,inactive,inactive,inactive,inactive,,inactive,inactive,inactive,inactive,inactive,inactive,inactive,inactive,inactive,inactive,,inactive,inactive,
CC1=CC(=O)NS(=O)(=O)O1,inactive,inactive,inactive,inactive,,inactive,inactive,inactive,inactive,inactive,inactive,inactive,inactive,inactive,inactive,inactive,inactive,inactive,
Nc1ccccc1[N+](=O)[O-],inactive,inactive,inactive,inactive,,inactive,inactive,inactive,inactive,inactive,inactive,inactive,inactive,inactive,inactive,inactive,inactive,inactive,
COCCCOc1ccnc(CS(=O)c2nc3ccccc3[nH]2)c1C (stereo not drawn),inactive,inactive,inactive,inactive,,60.9 µM (active) and inactive,inactive,,inactive,inactive,inactive,inactive,inactive,60.9 µM (active) and inactive,inactive,inactive,inactive,inactive,
